CHRM1 antagonist = human M1 muscarinic receptor antagonists, primary screen, CHO-K1 cells, Fluo-8 calcium fluorescence, 1536-well | Muscarinic acetylcholine receptor M1 (Homo sapiens), P11229 | CHO-K1 hM1, ACh EC80 antagonist | inhibition, % at 3 µM | 360,000 compounds, 1.3% hits | AID 588852, 2011;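 active means percent inhibition above its own plate's cutoff, namely the mean of that plate's compound wells plus 3 SD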;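 further: peak over basal fluorescence ratio during 140 s after agonist addition; 0% = ACh EC80 plus DMSO and 100% = DMSO alone without agonist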
Target sequence (P11229 whole entry, looked up): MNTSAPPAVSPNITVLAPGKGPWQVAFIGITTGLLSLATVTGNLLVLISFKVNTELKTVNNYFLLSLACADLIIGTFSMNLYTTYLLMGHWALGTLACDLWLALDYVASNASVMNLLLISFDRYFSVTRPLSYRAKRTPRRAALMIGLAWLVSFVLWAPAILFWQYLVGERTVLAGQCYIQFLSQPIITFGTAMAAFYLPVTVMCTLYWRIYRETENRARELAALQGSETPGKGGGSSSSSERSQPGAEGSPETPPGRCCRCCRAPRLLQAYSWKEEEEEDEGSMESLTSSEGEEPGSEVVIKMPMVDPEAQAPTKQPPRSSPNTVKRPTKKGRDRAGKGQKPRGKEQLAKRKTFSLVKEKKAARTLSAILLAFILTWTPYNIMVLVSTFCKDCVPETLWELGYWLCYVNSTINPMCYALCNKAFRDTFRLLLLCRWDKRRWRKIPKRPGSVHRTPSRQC
M1 PAM = human M1 muscarinic receptor positive allosteric modulators, primary screen, CHO-K1 cells, Fluo-8 calcium fluorescence, 1536-well. CHO-K1 hM1, ACh EC20; 0% = ACh EC20, 100% = maximal ACh. activation, % at 3 µM. 360,000 compounds, 0.088% hits. AID 588819, 2011; in the data active means activation above about 19%, passing the limit was not always enough
CHO-K1 Ca ag = counter-screen for M1 agonists: effect in parental CHO-K1 cells. AID 602248, 2012. activation, % at 3 µM. 360,000 compounds, 0.48% hits. Fluo-8 calcium fluorescence; scaled to maximal ATP response, vehicle zero; in the data active means activation above about 15%;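 further: untransfected CHO-K1 host cells lacking M1 receptor as counterscreen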
M1 PAM parental = nonselective calcium activators in parental CHO-K1 cells, primary screen, counter-screen for M1 PAM project, cell-based, Fluo-8 calcium fluorescence, full deck, 1536-well | ATP EC20; 0% at ATP EC20, 100% at ATP max | activation, % at 3 µM | 360,000 compounds, 0.02% hits | AID 602247, 2012;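 active means activation above the run cutoff, the mean activation of all test compounds plus 3 SD, cut at about 40% in these data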;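 further: peak over basal fluorescence ratio in a 140 s read after ATP addition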
CHO-K1 Ca antag = counter-screen for M1 antagonists: effect in parental CHO-K1 cells; ATP-induced calcium, Fluo-8 fluorescence; AID 602250; inhibition, % at 3 µM; 360,000 compounds, 0.6% hits;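 active means inhibition above a per-plate cutoff, the plate's mean sample inhibition plus 3 SD, cut at about 24% in these data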;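 further: 0% = DMSO plus EC80 ATP and 100% = DMSO alone without ATP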
CHRM1 agonist = human M1 muscarinic receptor agonists, primary screen, Fluo-8 calcium fluorescence, CHO-K1 cells, HTS | AID 588814, 2011 | activation, % at 3 µM | 360,000 compounds, 0.33% hits | CHO-K1 hM1, agonist mode; 0% DMSO, 100% acetylcholine EC100;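 active means activation above the run's mean compound activation plus 3 SD, cut at about 16% in these data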;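 further: peak over basal fluorescence ratio within a 140 s kinetic read after compound addition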
* hit, by the source's call. Sampled rows, rich in hits. Any-hit rate of the full collection: about 2.3%.

For Nc1nc(N)c(N=O)c(Nc2cccc(Cl)c2)n1 the results were CHO-K1 Ca ag 4.5, M1 PAM parental 23.6 and CHO-K1 Ca antag -29.3.
For CC(C)[C@@H]1CN=C(N)N1C[C@@H]1CCCN1C[C@H](C)N1C[C@@H](Cc2ccccc2)N(CCc2ccc(Cl)c(Cl)c2)C1=N the results were CHRM1 antagonist 45.8*, M1 PAM -29.3, CHO-K1 Ca ag 0.7, M1 PAM parental 18.9, CHO-K1 Ca antag -10.0 and CHRM1 agonist -11.0.
S=C(NCCC1=CCCCC1)NCc1ccco1 was read as CHRM1 antagonist 2.3, M1 PAM 1.5, CHO-K1 Ca ag 0.2, M1 PAM parental 14.7, CHO-K1 Ca antag -20.8 and CHRM1 agonist -3.6.
For COc1cc(NC(=O)Cc2ccccc2)ccc1NC(=O)c1ccccc1 the results were CHRM1 antagonist 0.9, M1 PAM -1.0, CHO-K1 Ca ag 0.2, M1 PAM parental -1.1, CHO-K1 Ca antag 20.0 and CHRM1 agonist -3.4.
`CC(C)CNC(=O)C(=O)Nc1cc2c3c(c1)C(C)C(=O)N3CCC2` (stereo unspecified) gave CHRM1 antagonist -12.0, M1 PAM 9.1, CHO-K1 Ca ag 1.4, M1 PAM parental 2.6, CHO-K1 Ca antag -4.2 and CHRM1 agonist -2.3.
`CCc1[nH]nc(C(=O)NC2CCCN(Cc3ccccc3F)C2)c1C` (stereo unspecified) gave CHRM1 antagonist 40.3*, M1 PAM -13.5, CHO-K1 Ca ag 0.5, M1 PAM parental -9.0, CHO-K1 Ca antag -0.8 and CHRM1 agonist -4.8.
Screening CCNC(=O)C1CCCN(Cc2ccc(C(=O)OCC)cc2)CC1 (stereo unspecified) returned CHRM1 antagonist 64.6*, M1 PAM -19.4, CHO-K1 Ca ag 0.2, M1 PAM parental 5.4, CHO-K1 Ca antag 7.8 and CHRM1 agonist 3.6.
For O=C(Cn1cc(COc2ccc(Br)cc2[N+](=O)[O-])nn1)c1ccc(O)cc1 the results were CHRM1 antagonist -5.4, M1 PAM 0.4, CHO-K1 Ca ag 1.6, M1 PAM parental -8.9, CHO-K1 Ca antag 24.9* and CHRM1 agonist -3.6.
`COc1ccc(C2C(=O)NN=C2C)cc1` (stereo unspecified) gave CHRM1 antagonist -15.7, M1 PAM 8.4, CHO-K1 Ca ag 0.8, M1 PAM parental 12.0, CHO-K1 Ca antag -16.8 and CHRM1 agonist -1.8.
For Cc1cccc(C(=O)NC(=S)NNC(=O)c2cccs2)c1 the results were CHRM1 antagonist -0.9, M1 PAM -10.2, CHO-K1 Ca ag 15.4*, M1 PAM parental -9.7, CHO-K1 Ca antag 3.6 and CHRM1 agonist 19.2*.
Screening CC(=O)Nc1cccc(NC(=O)c2cc(-c3cccnc3)nc3ccc(Br)cc23)c1 returned CHRM1 antagonist 41.6*, M1 PAM -22.4, CHO-K1 Ca ag 5.8, M1 PAM parental -16.1, CHO-K1 Ca antag 5.8 and CHRM1 agonist -4.7.
`O=C(Nc1ccc(-n2ccc(C(F)(F)F)n2)cc1)Nc1cccc(Cl)c1` gave CHRM1 antagonist 45.2*, M1 PAM -19.2, CHO-K1 Ca ag 14.6, M1 PAM parental -24.5, CHO-K1 Ca antag 30.5* and CHRM1 agonist 4.5.
Screening Cc1ccc(NC(=O)CN2CCN(C(=O)c3ccco3)CC2)cc1 returned CHRM1 antagonist -8.1, M1 PAM 3.2, CHO-K1 Ca ag 1.7, M1 PAM parental 17.1, CHO-K1 Ca antag -22.2 and CHRM1 agonist -5.8.
`O=C(NC1CCCC1)C(c1ccccc1F)N(C(=O)Cc1cccs1)c1ccc2c(c1)OCCO2` (stereo unspecified) gave CHRM1 antagonist 11.2, M1 PAM -9.1, CHO-K1 Ca ag 23.9*, M1 PAM parental 11.9, CHO-K1 Ca antag 3.4 and CHRM1 agonist -3.8.

Compound activity from PubChem.
